Measurements published in the supplement of paper PMC10849652.
Targets with a hit are over-represented here; the source holds about 7,900 in all. About 0.6% of all pairs of compound and target were hits. Unmarked numbers belong to inactive results.

How the values were obtained:
Test in all cases: log2 fold change, soluble protein after heating vs DMSO (PISA); higher = thermal stabilisation; K562 cells, 10 uM, 30 min; active = over 0.2 and 3.5 SD of the protein, either way, in both replicates (recomputed)
[1] = compound: CC[C@@H]1C(=O)N(C)c2cnc(Nc3ccc(C(=O)NC4CCN(C)CC4)cc3OC)nc2N1C1CCCC1
Outline: (§1)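 Thermal stability values are relative to control samples and come from duplicates. They are expressed as log2 fold changes. For measurement, K562 cells (2×10^6 cells/mL) received 10 μM compound for 30 min, and aliquots were heated for 3 min over 48°C-58°C, pooled, and extracted at 4°C in PBS with 0.5% NP-40. Soluble protein, the supernatant after 21,000xg for 90 min, was quantified by TMTpro 16plex LC-MS/MS with equalised channel sums.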

[2] = compound: CC[C@@H]1C(=O)N(C)c2cnc(Nc3ccc(C(=O)N[C@H]4CC[C@H](N5CCN(CC6CC6)CC5)CC4)cc3OC)nc2N1C(C)C [volasertib]
Outline: as §1

[3] = compound: CC[C@H](C)N1C=C(C2=C(C=C(C=C21)C3=CN=C(C=C3)N4CCNCC4)C(=O)NCC5=C(C=C(NC5=O)C)C)C
Outline: as §1

[4] = compound: CC[C@H](C)[C@@H](C(=O)N[C@@H]([C@@H](C)O)C(=O)N[C@@H](CC(C)C)C(=O)[C@]1(CO1)C)NC(=O)[C@H]([C@@H](C)CC)N(C)C(=O)C [epoxomicin]
Outline: as §1

[5] = compound: CCn1c(C(=O)N(C2CC2)C2CC2)cc2c3c(ncn3C)c(Nc3cc(C)n(C)n3)nc21
Outline: as §1

[6] = compound: CCn1cc(-c2ccnc3[nH]c(-c4cccc(CN(C)C)c4)cc23)c(-c2ccc(NC(=O)N(C)C)cc2)n1
Outline: as §1

[7] = compound: CN(C)CC(=O)Nc1ccc2[nH]c(=O)c3ccccc3c2c1
Outline: as §1

[8] = compound: CN(CCOC1=CC=C(C=C1)C[C@H]2C(=O)NC(=O)S2)C3=CC=CC=N3 (racemic) [rosiglitazone]
Outline: as §1

[9] = compound: CN1C2=C(C3=C1C(=O)N(N=C3)CC4=CC(=CC=C4)N)SC(=C2)S(=O)C
Outline: as §1

[10] = compound: CN1CCC(CNc2ccc3ncc(-c4cccc(OC(F)(F)F)c4)n3n2)CC1
Outline: as §1

[11] = compound: CN1CCN(CCOc2cc(OC3CCOCC3)c3c(Nc4c(Cl)ccc5c4OCO5)ncnc3c2)CC1 [saracatinib]
Outline: as §1

[12] = compound: CN1CCN(c2nc(C3=C(c4c[nH]c5ccccc45)C(=O)NC3=O)c3ccccc3n2)CC1 [sotrastaurin]
Outline: as §1

[13] = compound: CN1CC[C@H](c2c(O)cc(O)c3c(=O)cc(-c4ccccc4Cl)oc23)[C@H](O)C1 [alvocidib]
Outline: as §1

[14] = compound: CN1CCc2c(c3ccccc3n2Cc2ccc(C(=O)NO)cc2)C1 [Tubastatin A]
Outline: as §1

[15] = compound: CNC(=O)C1=CC=CC=C1NC2=NC(=NC=C2Cl)NC3=C(C=C(C=C3)N4CCOCC4)OC
Outline: as §1

[16] = compound: CNC(=O)c1ccc(Nc2ncc(C(F)(F)F)c(NCc3nccnc3N(C)S(C)(=O)=O)n2)cc1 [defactinib]
Outline: as §1

[17] = compound: CNCc1ccc(-c2[nH]c3cc(F)cc4c3c2CCNC4=O)cc1 [rucaparib]
Outline: as §1

[18] = compound: CNc1nc(-c2ccc3c(N)n[nH]c3c2)cc(N2C[C@@H](C(=O)NC3CCCCC3)CC[C@H]2C)n1
Outline: as §1

[19] = compound: COC(=O)N[C@@H](C)CNc1nccc(-c2cn(C(C)C)nc2-c2cc(Cl)cc(NS(C)(=O)=O)c2F)n1 [encorafenib]
Outline: as §1

[20] = compound: COC(=O)[C@H](CCSC)NC(=O)C1=C(C=C(C=C1)NC[C@H](CS)N)C2=CC=CC=C2
Outline: as §1

Chain of UniProt Q9NV06 (Q9NV06 whole entry, looked up): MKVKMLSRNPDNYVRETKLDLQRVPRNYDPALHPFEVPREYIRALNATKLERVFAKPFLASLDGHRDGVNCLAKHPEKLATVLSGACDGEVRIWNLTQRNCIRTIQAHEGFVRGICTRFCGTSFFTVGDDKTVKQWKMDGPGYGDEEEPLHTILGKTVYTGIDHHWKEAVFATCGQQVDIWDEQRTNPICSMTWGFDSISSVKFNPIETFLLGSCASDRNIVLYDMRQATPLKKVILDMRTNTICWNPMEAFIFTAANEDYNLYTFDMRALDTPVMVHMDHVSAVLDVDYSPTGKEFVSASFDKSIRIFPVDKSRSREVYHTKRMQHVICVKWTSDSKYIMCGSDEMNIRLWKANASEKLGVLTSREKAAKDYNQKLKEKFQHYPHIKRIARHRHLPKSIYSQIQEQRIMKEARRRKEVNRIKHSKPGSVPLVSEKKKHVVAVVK
Chain of UniProt Q9UPT5 (Q9UPT5 whole entry, looked up): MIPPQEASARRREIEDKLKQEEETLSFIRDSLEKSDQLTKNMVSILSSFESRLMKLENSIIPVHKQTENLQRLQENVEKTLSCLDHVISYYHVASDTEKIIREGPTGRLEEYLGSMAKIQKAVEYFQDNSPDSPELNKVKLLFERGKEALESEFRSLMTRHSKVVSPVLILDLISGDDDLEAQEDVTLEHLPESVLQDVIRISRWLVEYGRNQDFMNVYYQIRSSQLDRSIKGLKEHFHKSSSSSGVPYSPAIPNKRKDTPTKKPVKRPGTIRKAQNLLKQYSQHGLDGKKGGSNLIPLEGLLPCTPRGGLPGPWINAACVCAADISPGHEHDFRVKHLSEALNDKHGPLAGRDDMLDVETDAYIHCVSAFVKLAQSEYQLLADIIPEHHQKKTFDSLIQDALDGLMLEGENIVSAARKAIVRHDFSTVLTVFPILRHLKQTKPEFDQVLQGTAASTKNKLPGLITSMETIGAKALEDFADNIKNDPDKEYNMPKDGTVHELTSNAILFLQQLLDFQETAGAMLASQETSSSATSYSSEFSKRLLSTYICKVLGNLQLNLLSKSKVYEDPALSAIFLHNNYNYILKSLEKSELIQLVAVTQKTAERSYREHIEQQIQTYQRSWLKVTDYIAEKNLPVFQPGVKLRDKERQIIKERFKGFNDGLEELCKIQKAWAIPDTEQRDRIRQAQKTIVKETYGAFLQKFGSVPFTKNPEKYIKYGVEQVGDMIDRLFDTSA
Chain of UniProt P39880 (P39880 whole entry, looked up): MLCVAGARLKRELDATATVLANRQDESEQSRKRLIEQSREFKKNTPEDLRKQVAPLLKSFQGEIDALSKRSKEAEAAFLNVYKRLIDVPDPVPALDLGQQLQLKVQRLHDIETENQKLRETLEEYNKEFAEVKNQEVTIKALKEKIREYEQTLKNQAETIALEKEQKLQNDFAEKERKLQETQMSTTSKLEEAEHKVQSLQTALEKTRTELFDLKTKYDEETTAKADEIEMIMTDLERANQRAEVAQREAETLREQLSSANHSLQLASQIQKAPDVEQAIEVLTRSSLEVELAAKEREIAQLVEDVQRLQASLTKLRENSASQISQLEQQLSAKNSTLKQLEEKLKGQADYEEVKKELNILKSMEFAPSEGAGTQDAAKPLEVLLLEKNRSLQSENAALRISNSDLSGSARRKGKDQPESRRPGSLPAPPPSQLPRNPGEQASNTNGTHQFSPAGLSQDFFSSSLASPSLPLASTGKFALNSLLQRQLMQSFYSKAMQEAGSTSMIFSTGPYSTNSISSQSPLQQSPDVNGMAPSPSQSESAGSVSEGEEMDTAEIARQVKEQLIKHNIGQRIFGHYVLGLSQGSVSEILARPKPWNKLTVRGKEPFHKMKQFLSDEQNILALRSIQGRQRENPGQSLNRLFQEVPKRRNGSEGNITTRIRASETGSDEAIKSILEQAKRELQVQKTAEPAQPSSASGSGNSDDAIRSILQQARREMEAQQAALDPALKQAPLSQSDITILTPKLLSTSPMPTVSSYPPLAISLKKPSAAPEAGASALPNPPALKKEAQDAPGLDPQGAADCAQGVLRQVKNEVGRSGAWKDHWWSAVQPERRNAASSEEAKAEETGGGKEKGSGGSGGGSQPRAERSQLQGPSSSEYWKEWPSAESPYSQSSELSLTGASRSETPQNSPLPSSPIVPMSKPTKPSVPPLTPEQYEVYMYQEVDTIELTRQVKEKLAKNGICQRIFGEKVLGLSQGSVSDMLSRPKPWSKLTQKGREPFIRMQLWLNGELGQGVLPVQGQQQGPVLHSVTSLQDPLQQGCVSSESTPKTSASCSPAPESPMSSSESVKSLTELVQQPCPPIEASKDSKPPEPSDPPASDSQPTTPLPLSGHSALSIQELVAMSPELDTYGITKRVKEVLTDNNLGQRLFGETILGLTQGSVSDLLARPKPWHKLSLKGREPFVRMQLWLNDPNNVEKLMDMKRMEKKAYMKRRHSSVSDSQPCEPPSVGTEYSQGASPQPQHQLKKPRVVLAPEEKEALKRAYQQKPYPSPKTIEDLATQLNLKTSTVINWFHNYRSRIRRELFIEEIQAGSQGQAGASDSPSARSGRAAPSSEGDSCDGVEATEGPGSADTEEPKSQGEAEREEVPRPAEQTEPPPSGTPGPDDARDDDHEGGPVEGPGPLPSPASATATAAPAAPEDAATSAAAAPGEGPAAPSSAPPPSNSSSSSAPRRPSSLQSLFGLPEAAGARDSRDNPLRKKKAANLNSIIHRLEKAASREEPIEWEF
Chain of UniProt Q5QJE6 (Q5QJE6 whole entry, looked up): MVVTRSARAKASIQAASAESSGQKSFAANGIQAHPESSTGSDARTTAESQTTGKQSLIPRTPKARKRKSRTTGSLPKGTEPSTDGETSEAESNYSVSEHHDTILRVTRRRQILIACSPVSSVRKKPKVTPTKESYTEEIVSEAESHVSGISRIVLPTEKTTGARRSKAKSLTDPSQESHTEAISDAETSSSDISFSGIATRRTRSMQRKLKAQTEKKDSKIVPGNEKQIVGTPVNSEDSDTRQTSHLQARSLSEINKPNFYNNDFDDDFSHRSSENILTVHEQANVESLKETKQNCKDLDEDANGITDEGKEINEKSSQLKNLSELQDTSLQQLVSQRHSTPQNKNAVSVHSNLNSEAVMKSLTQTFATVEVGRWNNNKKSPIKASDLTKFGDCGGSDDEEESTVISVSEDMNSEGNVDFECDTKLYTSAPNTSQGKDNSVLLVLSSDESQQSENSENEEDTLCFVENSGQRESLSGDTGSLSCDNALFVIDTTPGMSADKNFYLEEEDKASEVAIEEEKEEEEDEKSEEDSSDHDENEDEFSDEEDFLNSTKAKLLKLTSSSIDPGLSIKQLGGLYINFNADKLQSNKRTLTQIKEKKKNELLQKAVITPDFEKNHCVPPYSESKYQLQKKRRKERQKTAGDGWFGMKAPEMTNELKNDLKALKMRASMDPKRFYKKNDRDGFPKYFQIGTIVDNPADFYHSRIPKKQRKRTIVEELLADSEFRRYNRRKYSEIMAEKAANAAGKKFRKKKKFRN
Chain of UniProt Q96E09 (Q96E09 whole entry, looked up): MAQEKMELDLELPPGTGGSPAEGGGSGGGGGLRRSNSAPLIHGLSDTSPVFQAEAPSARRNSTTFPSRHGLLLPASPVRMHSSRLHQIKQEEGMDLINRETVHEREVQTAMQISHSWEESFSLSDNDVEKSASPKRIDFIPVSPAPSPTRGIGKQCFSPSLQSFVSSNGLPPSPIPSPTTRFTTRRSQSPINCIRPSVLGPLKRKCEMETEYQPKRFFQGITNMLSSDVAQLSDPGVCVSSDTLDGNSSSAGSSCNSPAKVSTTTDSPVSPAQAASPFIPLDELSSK
Chain of UniProt Q5W0V3 (Q5W0V3 whole entry, looked up): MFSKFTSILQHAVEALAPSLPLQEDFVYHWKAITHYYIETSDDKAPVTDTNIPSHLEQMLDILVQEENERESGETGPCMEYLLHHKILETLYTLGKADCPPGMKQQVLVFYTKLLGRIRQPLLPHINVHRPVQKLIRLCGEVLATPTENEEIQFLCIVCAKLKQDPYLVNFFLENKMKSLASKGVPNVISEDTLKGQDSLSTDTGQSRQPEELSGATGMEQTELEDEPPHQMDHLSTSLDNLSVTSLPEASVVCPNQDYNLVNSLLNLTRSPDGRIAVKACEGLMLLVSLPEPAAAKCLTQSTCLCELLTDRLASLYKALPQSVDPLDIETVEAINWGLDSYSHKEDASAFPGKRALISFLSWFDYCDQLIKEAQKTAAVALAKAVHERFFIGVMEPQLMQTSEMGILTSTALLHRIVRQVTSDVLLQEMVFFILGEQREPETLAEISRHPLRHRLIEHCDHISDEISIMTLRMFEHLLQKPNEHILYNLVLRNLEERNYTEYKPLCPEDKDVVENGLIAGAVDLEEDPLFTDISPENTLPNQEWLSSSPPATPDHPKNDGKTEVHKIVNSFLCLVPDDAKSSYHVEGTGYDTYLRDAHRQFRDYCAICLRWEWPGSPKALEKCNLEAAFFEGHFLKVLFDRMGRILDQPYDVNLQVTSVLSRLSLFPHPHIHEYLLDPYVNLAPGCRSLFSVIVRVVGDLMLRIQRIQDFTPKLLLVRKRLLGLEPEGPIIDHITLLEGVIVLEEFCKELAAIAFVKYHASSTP
Chain of UniProt Q15369 (Q15369 whole entry, looked up): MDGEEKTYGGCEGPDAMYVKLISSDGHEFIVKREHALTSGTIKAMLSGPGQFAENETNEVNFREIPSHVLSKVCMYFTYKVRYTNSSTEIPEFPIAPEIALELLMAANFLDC
Chain of UniProt Q9H2P9 (Q9H2P9 whole entry, looked up): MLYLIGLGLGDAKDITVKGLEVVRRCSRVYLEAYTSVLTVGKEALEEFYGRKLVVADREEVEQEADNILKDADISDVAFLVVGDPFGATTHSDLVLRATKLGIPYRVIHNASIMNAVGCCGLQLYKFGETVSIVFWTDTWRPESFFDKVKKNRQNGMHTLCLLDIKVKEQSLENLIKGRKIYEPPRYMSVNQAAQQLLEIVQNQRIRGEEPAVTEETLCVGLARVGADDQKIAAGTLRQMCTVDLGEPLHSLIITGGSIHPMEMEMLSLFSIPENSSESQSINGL

Target	log2 fold change [1]	log2 fold change [2]	log2 fold change [3]	log2 fold change [4]	log2 fold change [5]	log2 fold change [6]	log2 fold change [7]	log2 fold change [8]	log2 fold change [9]	log2 fold change [10]	log2 fold change [11]	log2 fold change [12]	log2 fold change [13]	log2 fold change [14]	log2 fold change [15]	log2 fold change [16]	log2 fold change [17]	log2 fold change [18]	log2 fold change [19]	log2 fold change [20]
FAM122A (UniProt Q96E09)	-0.042	-0.054	0.006	-0.141	-0.029	-0.426 (active)	-0.043	0.064	-0.081	-0.699 (active)	-0.005	-0.027	0	0.096	-0.09	-0.018	0.015	0.017	-0.016	0.056
FAM160B1 (UniProt Q5W0V3)	-0.007	-0.043	0.07	0	0.027	-0.057	-0.052	0.009	-0.056	-0.254	-0.003	-0.071	-0.138	0	-0.011	-0.01	-0.036	-0.007	-0.015	0.072
EGLN1 (UniProt Q9GZT9)	0.117	-0.001	0.048	0.078	-0.011	-0.004	0.007	0.035	-0.006	-0.052	-0.01	-0.074	-0.003	-0.296 (active)	0.065	-0.027	0.114	0.03	0.001	0.002
EXOC7 (UniProt Q9UPT5)	-0.156	-0.619 (active)	0.09	0.048	-0.091	0.015	0.006	0.048	0.033	-0.317 (active)	0.024	-0.218	-0.039	0.029	-0.04	-0.06	-0.01	-0.077	0.006	-0.047
CWC27 (UniProt Q6UX04)	-0.103	-0.421 (active)	0.086	0.094	-0.089	0.117	0.066	0.143	-0.011	-0.091	0.01	-0.093	0.011	0.012	0.022	-0.139	-0.001	-0.064	0.068	-0.04
DYNC1LI2 (UniProt O43237)	0.324	-0.021	-0.181	-0.072	-0.085	-0.041	0.024	0.052	-0.007	0.101	-0.001	-0.079	0.258	0.033	0.028	-0.039	0.42	0.003	0.212	0.016
DPYSL2 (UniProt Q16555)	0.055	-0.037	0.014	0.129	-0.071	-0.073	0.11	0.039	-0.058	-0.067	0.127	0.062	-0.089	-0.003	-0.066	0.02	0.015	-0.032	-0.054	-0.009
CUX1 isoform 3 (UniProt P39880)	0.008	-0.153	0.036	0.027	-0.041	-0.008	-0.019	0.125	0.004	-0.123	0.002	-0.003	-0.02	0.021	0.012	-0.065	0.037	-0.062	-0.018	0.01
DHCR24 (UniProt Q15392)	0.769	1.21 (active)	0.104	-0.056	-0.1	0.06	0.236	0	-0.094	0.525	0.761	0.567	0.002	0.338	-0.094	-0.017	0.561	0.117	0.001	0.01
DCAF13 (UniProt Q9NV06)	0.134	0.26	0.03	-0.24	0.038	0.132	-0.166	-0.112	0.195	0.136	-0.027	0.001	0.214	0.094	0.074	0.165	0.19	0.045	0.07	0.029
ELOC (UniProt Q15369)	-0.009	-0.016	0.042	0.028	0.006	-0.087	0.108	0.011	-0.033	-0.014	0.008	0.01	-0.074	0.035	0.025	-0.033	-0.021	0	-0.021	-0.014
DPH5 isoform 5 (UniProt Q9H2P9)	0.047	0.08	-0.022	0.049	-0.055	-0.018	-0.013	0.013	-0.115	0.034	-0.007	-0.017	-0.064	-0.022	0.07	0	-0.061	0	0.025	0.004
DBNL isoform 3 (UniProt Q9UJU6)	-0.143	-0.367 (active)	0.031	0.012	-0.046	0.007	0.011	0.095	-0.075	-0.109	0.04	-0.014	-0.07	0.009	0.01	-0.106	-0.1	-0.05	0.061	-0.004
DNAH5 (UniProt Q8TE73)	0.042	0.01	-0.079	-0.052	-0.015	-0.009	-0.031	-0.044	0.029	0.03	0.058	0.017	0.044	0.058	-0.057	0.015	-0.071	-0.099	-0.006	-0.072
CUTA isoform 2 (UniProt O60888)	0.063	-0.057	-0.033	0.125	0.03	-0.109	0.175	-0.13	0.164	-0.027	0.202	0.097	-0.158	0.049	0.003	-0.027	-0.035	0.034	-0.002	0.122
DNTTIP2 (UniProt Q5QJE6)	0.047	-0.002	0.031	-0.144	0.015	0.09	-0.028	-0.088	0.226	-0.028	-0.038	-0.104	-0.007	0.145	0.011	-0.131	0.171	0.03	0.067	0.121
